# Laboratory results reported in PubChem BioAssay AID504454 (NMMLSC, 2011).
# The campaign covered roughly 340,000 compounds. About 1,400 (0.41%) were called active.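 Rule for the calls: active = response above a set limit, near 3 SD of response in nonfluorescent compounds (cut at about 42% in these data); inactive = the rest.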 The list comes from a sample in which actives are over-represented; it also holds similar structures and randomly drawn compounds.
# Molecular target: Beta-2 adrenergic receptor (Homo sapiens) (UniProt P07550)
# Experiment: beta2AR agonists driving receptor internalization, primary screen, cell-based, FAP fluorogen, flow cytometry (AID 504454)
# Conditions: Am2.2-beta2AR cells, hits give high values, concentration not given here
# Beta-2 adrenergic receptor (Homo sapiens), sequence (P07550 whole entry, looked up): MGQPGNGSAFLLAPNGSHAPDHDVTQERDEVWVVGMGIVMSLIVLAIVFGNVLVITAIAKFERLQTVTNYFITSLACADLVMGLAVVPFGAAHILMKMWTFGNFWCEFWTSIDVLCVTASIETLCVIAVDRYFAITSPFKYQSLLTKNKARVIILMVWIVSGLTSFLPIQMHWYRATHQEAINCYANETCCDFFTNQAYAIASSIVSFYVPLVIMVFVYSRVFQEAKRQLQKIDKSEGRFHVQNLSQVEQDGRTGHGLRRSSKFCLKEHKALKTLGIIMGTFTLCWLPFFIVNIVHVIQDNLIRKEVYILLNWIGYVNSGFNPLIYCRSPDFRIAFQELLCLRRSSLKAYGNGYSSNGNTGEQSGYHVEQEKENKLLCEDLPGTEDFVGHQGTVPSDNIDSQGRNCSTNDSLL
row,Structure (SMILES),response
1,CC(=O)Nc1ccc(S(=O)(=O)N(C)c2nc3ccccc3nc2Cl)cc1,0.46% (inactive)
2,Clc1cccc(-c2nc(NCC3CCCO3)c3ccccc3n2)c1 (centres undefined),-5.27% (inactive)
3,CCCNC(=O)N1CCC(c2ccc3c(c2)OCO3)CC1,6.03% (inactive)
4,Cc1ccc(NC(=O)CN(C)C(=O)Cn2nnc(-c3ccccc3)n2)cc1,-5.12% (inactive)
5,Cc1ccc2nc(-c3ccc(NC(=O)c4cccnc4)cc3)oc2c1,17.5% (inactive)
6,CCN(CC)c1ccc(C(=O)OCC(=O)c2ccco2)cc1,4.24% (inactive)
7,COc1ccc2ccccc2c1CNc1nnnn1C,-4.52% (inactive)
8,O=C(Nc1ccc(Br)cc1)C1CCC(=O)N1Cc1ccccc1Cl (centres undefined),-2.28% (inactive)
9,CCOC(=O)c1c(-c2ccccc2)oc2cc(Br)c(O)cc12,-5.83% (inactive)
10,Cc1ccc(OCC(=O)Nc2ccc(-c3nc4ncccc4o3)cc2)cc1,117% (active)
11,O=C1c2ccccc2C(=O)N1CCC#Cc1ccc2cc(C3(O)CCCCC3)oc(=O)c2c1,5.43% (inactive)
12,CC(=O)Nc1ccc(NC(=O)C(C)OC(=O)c2ccccc2C(=O)c2ccc(Cl)c([N+](=O)[O-])c2)cc1 (centres undefined),20.8% (inactive)
13,CC(C)(C)OC(=O)CNC(=O)c1[nH]cnc1C(=O)N[C@@H](Cc1ccccc1)C(=O)OCc1ccccc1,10.2% (inactive)
14,CCOC(=O)/C(C#N)=C/c1ccc(OCC(=O)Nc2ccccc2)c(OC)c1,46.3% (active)
15,COc1ccc(CCC(=O)c2ccc(OC)cc2)cc1,-1.6% (inactive)
16,COc1ccc(-n2c(=O)[nH]c3cc(C(=O)NCCc4ccc(OC)c(OC)c4)ccc3c2=O)c(OC)c1,2.93% (inactive)
17,Cc1ccccc1OCCC(=O)OCC(=O)NCCc1ccc(S(N)(=O)=O)cc1,-1.82% (inactive)
18,CC(=O)Nc1ccc(NC(=O)COC(=O)c2ccccc2C(=O)c2ccccc2)cc1,-9.28% (inactive)
19,Cc1ccc(Sc2cc(N3CCOCC3)nc(-c3ccccc3)n2)cc1,42.7% (active)
20,CCCCCc1ccc(-c2ccc(C(=O)O)cc2)nc1,-1.17% (inactive)
21,CCOCCCNC(=O)c1c[nH]c2cc(C)ccc2c1=O,-5.06% (inactive)
22,O=C(/C=C/c1ccc(Cl)c([N+](=O)[O-])c1)c1cccnc1,77.9% (active)

row,Structure (SMILES),response
1,CCC(CC)NC(=O)/C=C/c1cccc([N+](=O)[O-])c1,-1.38% (inactive)
2,Cc1nc2ccccc2nc(C)c1=NOCc1ccc(Cl)cc1Cl,-2.95% (inactive)
3,COc1ccc(N2C(=O)CC(Sc3n[nH]c(-c4ccc(C)cc4)n3)C2=O)cc1 (centres undefined),1.89% (inactive)
4,COc1ccc(Cl)cc1NC(=O)CN1CCN(C(=O)N2CCOCC2)CC1,1.88% (inactive)
5,CCCn1c(N)c(C(=O)CSc2nnc3n2CCCCC3)c(=O)[nH]c1=O,-3.04% (inactive)
6,C/C(=N\N)c1c(-c2ccccc2)c2cc(Br)ccc2[nH]c1=O,-0.61% (inactive)
7,COC(=O)c1[nH]c2ccc(Br)cc2c1NC(=O)Oc1ccccc1,43.5% (active)
8,CC(C)(CSc1nncn1/N=C/c1ccco1)NS(=O)(=O)c1ccc(Cl)cc1,45.9% (active)
9,Cc1ccc(S(=O)(=O)N(CC(=O)NN=C2CCN(C)CC2)c2ccc(F)cc2)cc1,-3.48% (inactive)
10,CCC(C)(C)NC(=O)CN(C(=O)C(=O)Nc1ccc2c(c1)OCCO2)C(C)(C)CC,0.65% (inactive)
11,COc1cc(C2C3=C(CCCC3=O)OC3=C2C(=O)CCC3)ccc1OCC(=O)Nc1ccccc1,3.2% (inactive)
12,CCCCNC(=S)NNC(=O)c1cc(C)on1,8.38% (inactive)
13,C#CCOc1ccc(/C=C2/C(=O)ON=C2C)cc1OCC,-1.93% (inactive)
14,CCOC(=O)c1ccc(NC(=O)Cn2cnc3cc(C)c(C)cc32)cc1,9.03% (inactive)
15,Cc1ccc(NC(=O)COc2ccc(/C=C3/NC(=O)NC3=O)cc2)cc1,7.62% (inactive)
16,CC(C)CCN(C(=O)c1csnn1)C(C(=O)NC1CCCC1)c1ccccc1 (centres undefined),7.85% (inactive)
17,O=S(=O)(Cc1cc(Sc2ccccc2)nc(-c2ccccc2)n1)c1ccccc1,7.22% (inactive)
18,CC(C)(C)OC(=O)N1CCC(NC(=O)c2[nH]cnc2C(=O)N[C@@H](Cc2ccccc2)C(=O)OCc2ccccc2)CC1,78.6% (active)
19,COc1cc(C#Cc2ccc3cc(CCCO)oc(=O)c3c2)cc(OC)c1,45.9% (active)
20,CC(=O)Nc1ccc(S(=O)(=O)N2CCN(CCCOc3cc(C)ccc3C)CC2)cc1,3.77% (inactive)
21,Oc1ccccc1C1=NN(c2ccccc2)C(c2ccccc2)C1 (centres undefined),13.4% (inactive)
22,CCOC(=O)c1ccc(NC(=O)Cn2nnc(-c3ccc(C)cc3)n2)cc1,91.8% (active)
